# From ChEMBL document CHEMBL3433997, “St. Jude Leishmania screening dataset” (2016)
# “And” between values parts separate entries of the source, which are not always exact repeats. Equal values may be shown once.
# Columns and labels:
# Format in all cases: functional
# [1] = target: Solute carrier family 2, facilitated glucose transporter member 1 (Homo sapiens) (UniProt P11166); assay: ST_JUDE_LEISH: Cytotoxicity at 2uM final concentration against transgenic Leishmania Mexicana promastigotes LmGLUT1 that are glucose transport deficient and complemented with the human glucose transporter GLUT1. Activity is measured by DNA content using SYBR green in vitro
# [2] = target: Hexose transporter 1 (Plasmodium falciparum) (UniProt O97467); assay: ST_JUDE_LEISH: Cytotoxicity at 2uM final concentration against transgenic Leishmania Mexicana promastigotes LmPfHT that are glucose transport deficient and complemented with the Plasmodium falciparum hexose transporter. Activity is measured by DNA content using SYBR green in vitro
# [3] = target: Glucose transporter (Leishmania mexicana) (UniProt O61059); assay: ST_JUDE_LEISH: Cytotoxicity at 2uM final concentration against transgenic Leishmania Mexicana promastigotes LmGT2 that are glucose transport deficient and complemented with the L. Mexicana glucose transporter 2. Activity is measured by DNA content using SYBR green in vitro
# Sequence of Solute carrier family 2, facilitated glucose transporter member 1 (Homo sapiens) (P11166 whole entry): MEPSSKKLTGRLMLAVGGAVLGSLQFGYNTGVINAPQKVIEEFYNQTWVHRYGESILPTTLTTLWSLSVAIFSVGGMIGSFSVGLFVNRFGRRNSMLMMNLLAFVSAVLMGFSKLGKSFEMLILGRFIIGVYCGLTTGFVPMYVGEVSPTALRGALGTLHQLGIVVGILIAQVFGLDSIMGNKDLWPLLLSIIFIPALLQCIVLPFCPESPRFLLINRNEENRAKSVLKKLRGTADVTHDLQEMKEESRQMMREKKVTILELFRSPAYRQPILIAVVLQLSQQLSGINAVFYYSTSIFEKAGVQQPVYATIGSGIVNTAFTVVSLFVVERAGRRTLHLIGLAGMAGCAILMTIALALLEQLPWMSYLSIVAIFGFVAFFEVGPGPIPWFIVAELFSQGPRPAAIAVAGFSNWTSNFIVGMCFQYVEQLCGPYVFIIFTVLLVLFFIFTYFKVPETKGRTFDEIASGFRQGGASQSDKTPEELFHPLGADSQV
Compound,inhibition [1],inhibition [2],inhibition [3]
COc1ccc2nccc([C@@H](O)CN3CCC(NC(=O)C(c4cc5ccccc5o4)N4CCN(c5ccccc5OC)CC4)CC3)c2c1 (stereo partly specified),1.2%,0.92%,-0.23%
CN(C)CCOC(=O)C1(O)CCC2CC1C2(C)C (stereo unspecified),2.52%,2.06%,2.45%
Cc1cc(C(=O)Nc2ccc(OCc3ccccc3)cc2)on1,-1.56%,-2.29%,0.64%
Cc1ccc(Oc2c(-c3ccccc3CN3CCCC3CN(C)C)cnn(C)c2=O)cn1 (stereo unspecified),6.33%,4.63%,5.57%
O=C(/C=C/c1ccc(Cl)c(Cl)c1)NCCCCCN1CCC(c2c[nH]c3ccccc23)C(O)C1 (stereo unspecified),0.14% and 4.45%,0.8% and 4.3%,2.14% and 3.3%
Cc1cc(N[C@@H](Cc2ccccc2)C(=O)NC2CCCC2)nc(NCCOc2ccccc2)n1,1.41%,-1.48%,2.19%
CC(=O)N1N=C(c2ccc(Cl)cc2)Sc2c1nc(C1CCCCC1)n2C(C)=O,-0.67%,0.1%,-0.39%
CC(=O)c1ccc(NC(=O)Nc2ccc3nccc(N4CCN(C)CC4)c3c2)cc1,1.22%,1.77%,1.46%
CC(C)C[C@H](NC(=O)c1cc2ccccc2s1)C(=O)N[C@H]1CCN(Cc2ccc(I)c(OC3CCN(C)C3)c2)C1 (stereo partly specified),-1.02%,1.35%,-2.35%
COc1ccc(-c2cccc(NC(=O)c3cccc(C#N)c3)c2)cc1CNC(C)C,9.6%,8.42%,5.03%
Cc1ccc2nc(C)n(C3CCN(C(=O)Cc4ccc(F)c(F)c4)CC3)c2c1,2.56%,2%,2.78%
O=C(NCCCCN1CC=C(c2ccc3c(c2OCC2CC2)CCCC3)CC1)c1ccc(-c2ccc(C(F)(F)F)cc2)cc1,5.41%,5.39%,5.23%
